One may read the inhibition as the relative decrease from the control value, in per cent.

Screen size: about 370,000 compounds; about 4,800 (1.3%) were called active.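 How the source made its calls: active means inhibition above about 21% made by adding two undisclosed values (limit read from the data); inactive means the rest.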 Only a selection was taken, and actives are over-represented in it overall.

Chain of Protein arginine N-methyltransferase 1 (Homo sapiens) (Q99873 whole entry, looked up): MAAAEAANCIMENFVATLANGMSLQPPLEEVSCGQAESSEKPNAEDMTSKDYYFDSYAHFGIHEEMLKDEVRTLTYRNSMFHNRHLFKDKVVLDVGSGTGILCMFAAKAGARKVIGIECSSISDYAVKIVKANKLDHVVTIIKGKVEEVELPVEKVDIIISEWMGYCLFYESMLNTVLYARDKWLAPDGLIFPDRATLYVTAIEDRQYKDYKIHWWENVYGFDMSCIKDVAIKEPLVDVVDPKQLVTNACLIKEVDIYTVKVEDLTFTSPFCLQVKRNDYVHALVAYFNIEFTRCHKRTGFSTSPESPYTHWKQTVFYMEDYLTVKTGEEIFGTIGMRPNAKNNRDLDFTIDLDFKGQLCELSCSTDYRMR

The assay has as its target Protein arginine N-methyltransferase 1 (Homo sapiens) (UniProt Q99873). Nature of the assay: PRMT1 methyltransferase inhibitors, primary screen, biochemical, fluorescence polarization (AID 652257). To be noted: recombinant PRMT1, activity-based probe fluorescence polarization; at 2.79 µM; stronger effect = higher value. (In general: In fluorescence polarisation assays a small probe gives low polarisation when free and higher when bound to something large.)
Turning to `Cc1ccsc1-c1cc(C(=O)O)c2c(ccc3ccccc32)n1`, the inhibition is -0.02% (inactive).
The same measure for `CC(NCc1ccco1)C(=O)N1CCCCC1` (configuration not stated): -2.09% (inactive); for `CCC(c1nnnn1Cc1ccco1)N(CCc1ccccc1)Cc1cc2ccc(OC)cc2[nH]c1=O` (configuration not stated): 44.2% (active); for `Fc1ccc(COc2ccc(-c3nnco3)cc2)cc1`: 2.4% (inactive).
The same measure for `COc1ccc(N2CCN(CCNS(=O)(=O)c3ccc([N+](=O)[O-])cc3)CC2)cc1`: -4.73% (inactive); for `CCOC(=O)C(C)n1nc(-c2ccccc2)c2ccccc2c1=O` (configuration not stated): -2.85% (inactive); for `Cc1cc(=O)[nH]c(SCC(=O)Nc2ccc(Cl)cc2C)n1`: -2.19% (inactive).
`CCc1c(-c2ccccc2OC)ncn1CCc1ccccc1OC`: the inhibition is -6.39% (inactive).
The value for `COc1ccc(-c2cc3c(c4c2ccn4C)C2CCC3C2)cn1` (configuration not stated) was 32.2% (active); that for `O=C(NCCN1C(=O)S/C(=C\c2cccnc2)C1=O)c1ccc(S(=O)(=O)N2CCCC2)cc1` was 4.69% (inactive).
Take `NC(=S)NN=Cc1ccc(OC(=O)COc2cc(Cl)c(Cl)cc2Cl)cn1`: the inhibition is 47.2% (active).
The value for `COc1ccc(C(C)NC(=S)NC2CCCCC2)cc1OC` (configuration not stated) was -2.42% (inactive).
The same measure for `O=C(CSc1nnc(-c2cccs2)n1Cc1ccco1)c1ccc2c(c1)OCO2`: 1.9% (inactive).
The value for `Cc1ccc2nc(SCc3nnc(-c4ccccc4[N+](=O)[O-])o3)c(C#N)cc2c1` was -0.9% (inactive).
Take `c1coc(CCNc2ncnc3ccc(-c4ccc5c(c4)OCO5)cc23)c1`: the inhibition is 15% (inactive).
The same measure for `O=C(/C=C/c1ccc([N+](=O)[O-])o1)NNC(=O)c1ccc(F)cc1`: 5.67% (inactive); for `COC(=O)C1CN(Cc2cn(Cc3ccc(F)cc3)nn2)CCS(=O)(=O)N1Cc1ccc(Cl)cc1` (configuration not stated): -0.68% (inactive).
The value for `COc1ccc(N2C(=O)/C(=C\c3ccco3)N=C2SCC(N)=O)cc1Cl` was 25.5% (active).
The value for `Cn1ccnc1SCC(=O)Nc1ccc2c(c1)OCCO2` was 5.34% (inactive); that for `Cc1cccc(N2CCN(C(=O)c3cc4c(=O)[nH]c5ccccc5c4n3C)CC2)c1C` was -1.76% (inactive).
As to `COc1ccc(-n2c(COc3ccccc3)nnc2SCC(=O)Nc2ccc3c(c2)OCO3)cc1`, the inhibition was 0.3% (inactive).
The value for `COc1ccc(C(=O)OCCN2CCN(C3CN(Cc4cn(Cc5ccccc5F)nn4)S(=O)(=O)C3)CC2)cc1OC` (configuration not stated) was -2.53% (inactive).
The same measure for `Cc1nc(CNc2ncnc3ccc(-c4ccc5c(c4)OCO5)cc23)cs1`: 6.73% (inactive); for `Clc1ccccc1CSc1nnc(-c2ccco2)c(-c2ccco2)n1`: 45.8% (active).
The same measure for `CC1(C)SC2c3ccccc3C(=O)N2[C@@H]1C(=O)NCc1ccco1` (some centres not stated): 2.92% (inactive); for `COC[C@@H]1CCCN1c1ccc2c(c1)O[C@H](C)CCN(C1CC1)S2(=O)=O`: -6.48% (inactive).
For the compound `CCOC(=O)c1ccc(N2C(=O)CC(N(C)Cc3ccccc3)C2=O)cc1` (configuration not stated), the inhibition was 1.83% (inactive).
Regarding `O=C(CSc1nc2ccccc2n1Cc1ccccc1Cl)N/N=C\c1c[nH]c2ccccc12`, the inhibition was -0.85% (inactive).
The value for `CCOC(=O)C1CCN(C(=O)C(C)(C)NC(=O)Nc2ccc(F)c(F)c2)CC1` was -1.45% (inactive); that for `O=C(CCN1CCc2ccccc2C(O)(c2ccccc2)C1)c1ccc2c(c1)OCCO2` (configuration not stated) was 51.5% (active); that for `N=c1c2c3c(sc2nc2n1CCCCC2)CCCC3` was -1.83% (inactive).
The value for `Cc1ccc(-n2c(C)cc(/C=C(\C#N)C(=O)NCC3CCCO3)c2C)cc1` (configuration not stated) was -0.82% (inactive); that for `Cc1ccc(OCC(=O)c2cc(C)n(Cc3ccco3)c2C)c([N+](=O)[O-])n1` was 1.18% (inactive); that for `CC(C)N1CCCCC(NC(=O)C(C)(C)C)C1=O` (configuration not stated) was -1.77% (inactive).
The value for `Cc1cc(S(=O)(=O)NC2CCCC2)ccc1-n1cnnn1` was 3.87% (inactive); that for `Cc1cccc(N(CC(=O)N2CCCC2)S(C)(=O)=O)c1C` was 0.79% (inactive).
With `O=C(CN1CCCc2ccccc21)NCc1ccc(F)cc1`, the inhibition was -5.39% (inactive).
The same measure for `O=C1C(Cl)=C(Oc2ccccc2)C(=O)c2ccccc21`: 88.5% (active); for `C=CCN1C(=O)[C@@H](CC(=O)NCC2CCCCC2)[C@]2(C(=O)OC)CCCCC=C12`: -0.92% (inactive).
The same measure for `CC(=O)OCCN1CCCC12CCC(c1ccccc1)CC2` (configuration not stated): 2.94% (inactive).
The same measure for `Cc1nc2ccc(C(=O)N3CCN(C(=O)C(C)(C)C)CC3)cc2n1C1CCCC1`: -5.06% (inactive); for `O=c1/c(=C/c2ccc(CNS(=O)(=O)c3ccccc3)o2)sc2n1CCN=2`: 42.5% (active); for `Cc1ccc(-c2nc(C3CCCN(S(=O)(=O)c4ccc(Br)s4)C3)no2)cc1` (configuration not stated): 3.15% (inactive).
With `COc1cc(C2C(C(=O)c3ccco3)=C(O)C(=O)N2c2cc(C)on2)ccc1OCc1ccccc1` (configuration not stated), the inhibition was 4.72% (inactive).
The same measure for `O=C(NC1CCCCC1)C(c1cc2ccccc2o1)n1c(=O)c(-c2ccco2)nc2ccccc21` (configuration not stated): 10.9% (inactive); for `COC(CNC(=O)[C@H](Cc1ccccc1)NC1(C(=O)NC2CCCCC2)CCCCC1)OC`: -5.82% (inactive).
The value for `O=C(N1CCOCC1)N1CC[C@H]2[C@H](CCCN2Cc2ccc(F)cc2)C1` was 5.12% (inactive); that for `Cc1ccc(-c2nn(-c3ccccc3)cc2/C=C2\SC(=S)N(CCCCCC(=O)O)C2=O)o1` was 78.2% (active); that for `N#CC1(NC(=O)COC(=O)Cc2n[nH]c(=O)c3ccccc23)CCCCC1` was 1.07% (inactive).
In the case of `COC(=O)C1CN(Cc2ccc(F)cc2)CCS(=O)(=O)N1Cc1ccc(Cl)cc1` (configuration not stated), the inhibition is 0.79% (inactive).
The value for `O=S(=O)(c1ccccc1)N1CCC(c2nc3ccccc3o2)CC1` was -3.15% (inactive); that for `O=C(NCCc1c[nH]c2ccccc12)OCc1cn(-c2c(F)cccc2F)nn1` was 0.52% (inactive); that for `O=C(c1ccc[nH]c1=S)N1CCN(S(=O)(=O)c2ccc(Br)cc2Cl)CC1` was 31.8% (active).
The value for `CCOC(=O)[C@]12CCCCC/C=C\1N(Cc1ccc(OC)cc1)C(=O)[C@H]2CC(=O)NCCCN1CCCC1=O` was 0.39% (inactive); that for `Cc1cc2c(c(=O)n1Cc1ccco1)C(c1ccccc1)C(C#N)=C(N)O2` (configuration not stated) was 36.6% (active); that for `COc1ccc2c(C(C)c3ccc(N)cc3)cn(C)c2c1` (configuration not stated) was -4.35% (inactive).
The same measure for `COc1ccc(N/N=C2/CCCCC2=O)cc1`: 32.7% (active).
For the compound `Cc1c(NC(=O)CCCOc2ccccc2)cccc1[N+](=O)[O-]`, the inhibition is 2.67% (inactive).
The value for `COc1cccc(N2C(=O)CC(N3CCc4ccccc4C3)C2=O)c1` (configuration not stated) was 4.88% (inactive).
The same measure for `O=C(CNS(=O)(=O)c1ccccc1F)N1CCN(c2ccccn2)CC1`: 2.96% (inactive); for `Cc1cccc(NC(=O)c2nc(S(=O)(=O)Cc3ccccc3)ncc2Cl)c1`: 31.1% (active); for `CCOc1ccc(-n2cnnn2)cc1S(=O)(=O)N1CCC(C)CC1C` (configuration not stated): -4.54% (inactive).
The same measure for `Cc1cccc(CCNC(=O)Cn2ncc3c([nH]c4ccc(C)cc43)c2=O)c1`: -0.97% (inactive); for `OCCN1CCN(C(=S)c2ccc(-c3ccccc3)cc2)CC1`: 32% (active).
As to `Cc1ccc(Cc2c(-c3ccc(C)cc3)nc3c4ccccc4ccn23)cc1`, the inhibition is -3.94% (inactive).
The same measure for `COc1ccc(-n2c(SCC(=O)Nc3ccccc3-c3ccccc3)nnc2-c2cccnc2)cc1`: -3.53% (inactive); for `CCCC(C(=O)NCc1ccco1)N(C(=O)CNS(=O)(=O)c1ccccc1)C1CCCC1` (configuration not stated): -1.78% (inactive); for `CCOc1ccc(CN(Cc2ccco2)C(c2cccs2)c2nnnn2C(C)(C)C)cc1` (configuration not stated): 2.59% (inactive).
The same measure for `COc1cccc(NC(=O)CSc2nccn(-c3ccc4c(c3)OCCO4)c2=O)c1`: 29.1% (active); for `Cc1ccc(S(=O)(=O)N2CCN(C)CC2)cc1C(=O)NC1CCCCC1`: 3.5% (inactive).
In the case of `Cc1cc2nc3c(=O)[nH]c(=O)nc-3n(C[C@H](O)[C@H](O)[C@H](O)CO)c2cc1C`, the inhibition was 85.4% (active).
The same measure for `Nn1c(SCC(=O)Nc2ccc(S(N)(=O)=O)cc2)nnc1-c1n[nH]c2c1CCC2`: 0.39% (inactive).
The same measure for `Cc1ccc2c(NC(=O)C3CC3)cccc2n1`: -1.46% (inactive).
The same measure for `CC(C)(C)NC(=O)CSC(=Nc1ccccc1F)NC#N`: 8.54% (inactive); for `CC(=O)NCCc1ccc(S(=O)(=O)N(C)C2CCS(=O)(=O)C2)cc1` (configuration not stated): -0.5% (inactive).
Regarding `Cc1ccc(C(=O)CSc2nc3ccccc3c(=O)n2N)o1`, the inhibition was 6.79% (inactive).
The same measure for `Cc1ccc(CNC(=O)CCS(=O)(=O)c2ccc3c(c2)CC(C)N3C(=O)C2CC2)o1` (configuration not stated): 35.6% (active); for `O=C(NCC1COc2ccccc2O1)c1ccc(NC(=O)c2cc(F)ccc2F)cc1` (configuration not stated): 4.4% (inactive).
For the compound `O=C(Nc1ccnn1C1CCN(C/C=C/c2ccc(F)cc2)CC1)C1CCCC1`, the inhibition was -2.06% (inactive).
The same measure for `CC1CCN(C(=O)c2ncn3c2C(=O)N[C@@H](C)C3)CC1`: -0.43% (inactive); for `COc1cc(C(=O)N/C(=C\c2cn(C)c3ccccc23)C(=O)N2CCOCC2)cc(OC)c1OC`: 4.22% (inactive).
The value for `N/C(=N\OC(=O)CCc1ccccc1)c1cccnc1` was 0.81% (inactive); that for `O=C(OC12CC3CC(CC(C3)C1)C2)c1ccc(NCc2cc(O)ccc2O)cc1` was 19.5% (inactive).
The same measure for `COc1cccc(/C=C2\CC3(OC(C)=O)CCCN2C3)c1` (configuration not stated): -1.33% (inactive); for `CCOC(=O)c1cc2c(ccn2C)n1CC(=O)N1CCC(C)CC1`: 1.01% (inactive); for `C=CS(=O)c1sc(Cl)c(N2CCOCC2)c1[N+](=O)[O-]` (configuration not stated): 73.1% (active).
As to `CN(C)Cc1cn(-c2ccc(-c3noc4c3C(=O)N(CC(=O)N3CCOCC3)CC4)cc2)nn1`, the inhibition was 3.49% (inactive).
The same measure for `CCOCc1c(C(=O)N2CCN(Cc3ccc(Br)s3)CC2)oc2ccccc12`: -1.1% (inactive); for `O=C(COC(=O)Cn1cnc2ccccc2c1=O)NCC12CC3CC(CC(C3)C1)C2`: -1.36% (inactive); for `COc1ccc(/C=N/n2c(C)cc(C)cc2=O)cc1`: -4.04% (inactive).
The same measure for `O=C(Nc1ccc(F)c([N+](=O)[O-])c1)C1CCCO1` (configuration not stated): -0.52% (inactive); for `COc1cccc2c1C(=O)c1c(O)c3c(c(O)c1C2=O)CC(O)(C(C)=NNC(=O)c1ccc(Cl)c(Cl)c1)CC3OC1CC(N)C(O)C(C)O1` (configuration not stated): 179% (active).

Values taken from PubChem BioAssay AID652257 (The Scripps Research Institute Molecular Screening Center, 2013).
